# Source: PubChem BioAssay (NCI)
# About 83,000 compounds went through this panel and 20% of them were active in at least one assay; those are over-represented in the sample as a whole.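 Interpretation: 100, growth as untreated; towards 0, rising growth inhibition; 0, no net growth; 0 to -100, cell death. Compounds scoring below 10 were considered active.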 A number with no mark means an inactive call. Activity calls are given as the source filed them.
# Assays:
# Experiment in all cases: NCI-60 one-dose screen, 48 h (100 = growth as untreated, 0 = no growth, -100 = all killed)
# Settings in all cases: 10 µM unless noted
# BT-549 breast = system: BT-549 breast
# MDA-MB-435 melanoma = system: MDA-MB-435 melanoma
# SW-620 colon = system: SW-620 colon
# MCF7 breast = system: MCF7 breast
# HCT-116 colon = system: HCT-116 colon
# HCC-2998 colon = system: HCC-2998 colon
# KM12 colon = system: KM12 colon
Structure (SMILES),growth (BT-549 breast),growth (MDA-MB-435 melanoma),growth (SW-620 colon),growth (MCF7 breast),growth (HCT-116 colon),growth (HCC-2998 colon),growth (KM12 colon)
COC1=C(OC)C(=O)C(CCCCCCCCCC[P+](c2ccccc2)(c2ccccc2)c2ccccc2)=C(C)C1=O,-78.9% (active),-82.6% (active),-13.2% (active),-49.9% (active),6.18% (active),-18.3% (active),-37.5% (active)
C=C1CCC2C(C)(CO)C(O)CCC2(C)C1CC(NCc1ccccc1)C1=CCOC1=O (stereo not given),,106%,97.3%,89.8%,99.8%,108%,104%
Cn1c(=O)c2[nH]c(C3CC=CCC3)nc2n(C)c1=O (stereo not given),108%,,101%,102%,106%,104%,108%
COC(=O)c1cccc2c1N(C)c1c(cccc1C(=O)OC)CC2,112%,101%,105%,108%,104%,97.4%,101%
Fc1ccc(CNCCNc2ncnc3c2cnn3-c2ccccc2)cc1,102%,95.4%,103%,96.5%,99.9%,,107%
O=C(O)Cc1cccc(=O)c(O)c1C(=O)O,102%,109%,106%,100%,102%,106%,104%
Nc1ncnc2c1c(-c1ccc(Oc3ccccc3)cc1)nn2C[C@@H]1SSC[C@@H]1O,83%,-90.9% (active),25.4%,-4.42% (active),7.61% (active),56.5%,37.2%
CN(C)CCCC(C#N)c1ccccc1 (stereo not given),111%,115%,106%,100%,107%,105%,111%
Nc1nc(-c2ccccc2)c(CCCOc2ccc(NC(=O)CBr)cc2)c(=O)[nH]1,100%,94.6%,108%,78.8%,103%,107%,109%
Cc1cc(C2(c3cc(C)c(O)cc3C)OS(=O)(=O)c3ccccc32)c(C)cc1O,,,106%,78.5%,103%,101%,106%
CN(C)c1nc2c(N)ncnc2n1C1OC(CO)C(O)C1O (stereo not given),99.9%,112%,109%,99.4%,105%,110%,105%
N#C/C(=C1C=C/C(=N/O)C(Cl)=C/1)c1ccc(Cl)cc1,87.2%,29.5%,59.2%,13.7%,1.93% (active),101%,-46.4% (active)
Oc1ccccc1/C=N/NC(=S)NC1CC2C=CC1C2 (stereo not given),61%,11.9%,45.5%,80.7%,42.9%,66.5%,53%
COc1cc(-c2nn(-c3cccc(NC(=O)c4ccc(Cl)c(C(F)(F)F)c4)c3)cc2-c2ccncc2)ccc1Cl,49.7%,-26.8% (active),36.1%,37.6%,24%,,28.8%
COc1cc(C2CC(c3ccc4c(c3)OCO4)=NN2C=O)cc(OC)c1OC (stereo not given),40.3%,-25.9% (active),27%,16.8%,20.6%,64.2%,23.3%
NNc1cccc(/C=C/c2ccccc2)cc1=O,69.1%,73.2%,54.7%,36.1%,33.8%,70.2%,59%
CCN(CC)c1ccc(/C=C2\Oc3ccc(O)c(I)c3C2=O)cc1,54.4%,16.7%,43.2%,26.9%,33.9%,97.2%,43.3%

Structure (SMILES),growth (BT-549 breast),growth (MDA-MB-435 melanoma),growth (SW-620 colon),growth (MCF7 breast),growth (HCT-116 colon),growth (HCC-2998 colon),growth (KM12 colon)
Cc1ccc2nc(Cl)cc(=O)n2c1,102%,106%,108%,107%,105%,121%,107%
CC[N+](CC)=c1cc2oc3cc(N(C)C)ccc3nc-2cc1C,60.2%,,15.9%,,7.17% (active),32.3%,33.3%
CN1C=CN(Cc2ccc(-c3ccccn3)nc2)[CH-]1.CN1C=CN(Cc2ccc(-c3ccccn3)nc2)[CH-]1.[Au+3],31.1%,30.6%,36.2%,9.07% (active),1.98% (active),25.3%,24.9%
CC(C)OC(=O)N1CCOCC1,101%,117%,95.4%,100%,102%,104%,100%
C/C=C/C1=CN2C(=O)c3cc(OC4OC(C)C(NC)C(C)(O)C4O)c(C)cc3N=C[C@@H]2C1 (stereo not given in full),-41.2% (active),-63.1% (active),-0.311% (active),3.78% (active),3.87% (active),,-41.4% (active)
CCCCNC(=O)Oc1ccc(/C(=C(\C)c2ccccc2)c2ccc(OCCN(CC)CC)cc2)cc1,72.3%,58.7%,69.7%,33.8%,48.1%,82.6%,60.6%
O=C1Nc2ccc(Cl)cc2C12Nc1cc(Cl)ccc1S2 (stereo not given),80%,91.4%,98.9%,43.4%,61.2%,78.9%,70.7%
S=C1CC(=S)NC(=S)N1,110%,112%,98.2%,94.1%,105%,104%,98.9%
Nc1nc(=O)c2ccccc2s1,101%,102%,116%,103%,107%,107%,112%
COc1cc(/C=C/C(=O)N2CCN(C(=O)/C=C/c3cc(OC)c(OC)c(OC)c3)CC2)cc(OC)c1OC,88.1%,115%,105%,113%,98.3%,102%,115%
CC(C)C(C(=O)NCCN1CCOCC1)N1C(=O)/C(=C/c2ccc(Br)cc2)SC1=S (stereo not given),99%,101%,102%,95.3%,94.8%,107%,99.7%
COc1ccc(C(=O)c2cc(OC)c3c(c2)OCO3)cc1O,54.5%,-22.5% (active),24.6%,17.1%,7.71% (active),16.2%,4.48% (active)
CO[C@H]1NC(=O)N(S(=O)(=O)c2ccc(Cl)cc2)[C@@H]1OC,108%,97.3%,108%,99.4%,110%,110%,103%
CCCCCCCCCCCCCCCCNC(=O)OC(C)C,95.8%,,18.9%,1.73% (active),20.8%,57.1%,0.501% (active)
N=C(N)c1ccc(-c2ccc(-c3ccc(-c4cccs4)s3)s2)cc1,99.5%,103%,99.6%,84%,93.6%,98.7%,96.8%
O=Nc1c(-c2cccc([N+](=O)[O-])c2)nc2ncccn12,73.4%,,18.2%,70.2%,51.1%,93.6%,89.3%
